Test [1] is described as follows: qHTS RealTime-Glo MT Cell Viability Assay in HEK293 cells - 8 hour (AID 1224887). Further: top concentration of the series differs between compounds; nearly all actives have a fitted effect of over 50% in size. An outline of the steps: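 600 HEK293 cells per well, dispensed already mixed with RealTime-Glo MT reagents. Compound dosing came 5 h later. The same wells were read for luminescence at 0, 8, 16, 24, 32 and 40 h of exposure at 37 C.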
In general terms: In qHTS, concentration-response curves come from the screen itself.

Test [2] in a line: A CellTox Green Cytotoxicity Assay to monitor cytotoxicity in HEK293 cells - 16 hour (AID 1224888). Further: nearly all actives have a fitted effect of over 35% in size. Put shortly: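 Dead-cell fluorescence measured kinetically: asymmetric cyanine dye, HEK293, 600 cells/well, 5 h settle, 23 nL cpd/DMSO, 37 C, reads 0–40 h every 8 h.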
A short description of test [3]: qHTS RealTime-Glo MT Cell Viability Assay in HepG2 cells - 0 hour (AID 1224889). Further: nearly all actives have a fitted effect of over 50% in size. An outline of the steps: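 qHTS, HepG2, 600 cells/well, RealTime-Glo (NanoLuc + prosubstrate) added with cells; 5 h preincubation; DMSO compound addition; 37 C; luminescence at 0/8/16/24/32/40 h.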
A short description of test [4]: A CellTox Green Cytotoxicity Assay to monitor cytotoxicity in HepG2 cells - 8 hour (AID 1224890). Further: nearly all actives have a fitted effect of over 45% in size. An outline of the steps: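 First, HepG2 cells (600/well) mixed with reagent were plated; second, after 5 h at 37 C they received compounds via pintool; third, fluorescence was measured at 0 h through 40 h at 8 h intervals.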
Test [5] is described as follows: qHTS assay to identify small molecule antagonists of the estrogen receptor alpha (ER-alpha) signaling pathway using the BG1 cell line in the presence of 0.1 nM 17-beta-estradiol - cell viability counter screen (AID 1259241). Further: nearly all actives have a fitted effect of over 40% in size. An outline of the steps: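 In this screen, hormone-deprived VM7Luc4E2 cells were seeded at 4,000 per well, dosed with compound and 0.1 nM estradiol final, and incubated 22 hr at 37C and 5% CO2; fluorogenic live-cell protease signal reported viability.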

Test [6] is described as follows: qHTS assay to identify small molecule antagonists of the androgen receptor (AR) signaling pathway using the MDA cell line in the presence of 0.5 nM R1881 - cell viability counter screen (AID 1259242). Further: nearly all actives have a fitted effect of over 45% in size. An outline of the steps: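 qHTS format. MDA-kb2 (MMTV-luc, AR/GR responsive) + cpd + 0.5 nM R1881 final, 16 hr 37C/0% CO2 → CellTiter-Fluor 30 min → fluorescence intensity.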

Test [7] deals with Estrogen receptor (Homo sapiens) (UniProt P03372). Put plainly: qHTS assay to identify small molecule antagonists of the estrogen receptor alpha (ER-alpha) signaling pathway using the BG1 cell line in the presence of 0.1 nM 17-beta-estradiol (AID 1259244). Further: nearly all actives have a fitted effect of over 50% in size. Put shortly: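 Reporter is a stably transfected luciferase under four estrogen responsive elements in VM7Luc4E2 cells expressing native full-length ER-alpha; inhibition of 0.1 nM (final) 17beta-estradiol-driven signal over 22 h is read by luminescence.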
Chain of Estrogen receptor (Homo sapiens) (P03372 whole entry, looked up): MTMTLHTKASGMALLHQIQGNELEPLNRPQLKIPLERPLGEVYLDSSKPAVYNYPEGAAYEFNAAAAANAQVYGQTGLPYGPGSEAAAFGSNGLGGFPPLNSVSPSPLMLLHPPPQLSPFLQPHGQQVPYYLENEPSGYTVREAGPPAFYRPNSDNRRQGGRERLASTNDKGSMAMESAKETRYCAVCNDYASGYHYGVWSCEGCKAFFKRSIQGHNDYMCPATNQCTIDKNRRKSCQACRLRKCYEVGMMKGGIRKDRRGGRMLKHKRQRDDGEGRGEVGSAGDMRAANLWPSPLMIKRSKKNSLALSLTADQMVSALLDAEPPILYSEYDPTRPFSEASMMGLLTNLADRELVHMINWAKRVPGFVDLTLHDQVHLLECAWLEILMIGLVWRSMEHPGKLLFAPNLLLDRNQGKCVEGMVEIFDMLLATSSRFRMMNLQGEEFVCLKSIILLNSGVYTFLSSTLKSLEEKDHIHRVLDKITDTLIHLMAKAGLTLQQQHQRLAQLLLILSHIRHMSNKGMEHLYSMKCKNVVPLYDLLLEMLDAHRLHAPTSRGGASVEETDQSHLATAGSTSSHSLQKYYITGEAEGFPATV

A short description of test [8]: qHTS assay to identify small molecule HDAC inhibitors (AID 1259364).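 Further: wild-type HCT-116 cells with endogenous class I/II HDAC activity; top concentration of the series differs between compounds; nearly all actives have a fitted effect of over 45% in size.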 An outline of the steps: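 Quantitative high-throughput format: overnight-seeded HCT-116 cells got compounds for 2 hr at 37C; HDAC-Glo I/II reagent added, 30 min RT, luminescence measured.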
Test [9] is described as follows: qHTS assay to identify small molecule HDAC inhibitors - cell viability counter screen (AID 1259365). Further: series mostly up to about 92 µM; nearly all actives have a fitted effect of over 50% in size. Put shortly: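 Measured quantity is CellTiter-Glo luminescence from wild-type HCT-116 cells after compound incubation of 2hr at 37C, 5% CO2; reagent developed 30min at room temperature.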
The nature of test [10]: qHTS assay to identify small molecule agonists of the sonic hedgehog signaling (Shh) pathway - cell viability counter screen (AID 1259366). Further: nearly all actives have a fitted effect of over 50% in size. Further: potency means the concentration at half of the fitted maximal effect. Put shortly:
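In quantitative high-throughput format, 3T3 Gli1-Luc cells were exposed to compounds for 24hr and multiplexed for viability using CellTiter-Fluor, incubated 1hr at 37C before the fluorescence read.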

Test [11] is described as follows: qHTS assay to identify small molecule antagonists of the sonic hedgehog signaling (Shh) pathway - cell viability counter screen (AID 1259367). Further: nearly all actives have a fitted effect of over 55% in size. Further: potency means the concentration at half of the fitted maximal effect. An outline of the steps:
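CellTiter-Fluor signal in conditioned medium-stimulated 3T3 Gli1-Luc cells, 23 hr compound exposure, 37C.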

Test [12] can be described thus: qHTS assay to identify small molecule agonists of the sonic hedgehog signaling (Shh) pathway (AID 1259368; calls by dose curve;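 further: NIH/3T3-derived 3T3Gli1-Luc cells carrying a stable Gli1-driven firefly luciferase reporter; series mostly up to about 92 µM; nearly all actives have a fitted effect of over 15% in size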). Put shortly: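 Quantitative high-throughput format using a Gli1-driven firefly luciferase reporter line derived from NIH/3T3 cells. After a 24 hr compound treatment at 37 C and 5% CO2, luminescence reported Gli1 response element activity.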
The nature of test [13]: qHTS assay to identify small molecule antagonists of the sonic hedgehog signaling (Shh) pathway (AID 1259369; calls by dose curve; further: nearly all actives have a fitted effect of over 45% in size; further: potency means the concentration at half of the fitted maximal effect). An outline of the steps:
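Stable Gli1-Luc reporter NIH/3T3 clone; quantitative HTS in stimulated mode with conditioned medium. Luminescence measured after 24hr compound treatment at 37 C.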

In test [14] the target is Estrogen receptor beta (Homo sapiens) (UniProt Q92731). Put plainly: qHTS assay to identify small molecule agonists of the estrogen receptor beta (ER-beta) signaling pathway (AID 1259377; active means well fitted activation curve with a large enough effect in the signal ratio in the repeat runs, not every such curve was filed as active; the % refers to the signal ratio). An outline of the steps:
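Reporter cells (HEK293T, ER-beta-UAS-bla) receive compounds or DMSO after a 6 hr pre-incubation. They then incubate 16 hr at 37C/5% CO2, and fluorescence from LiveBLAzer B/G substrate is measured after 2 hours at room temperature.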

Test [15] has the same target. Put plainly: qHTS assay to identify small molecule antagonists of the estrogen receptor beta (ER-beta) signaling pathway (AID 1259378; active means well fitted inhibition curve with a large enough effect in the signal ratio in the repeat runs, not every such curve was filed as active; the % refers to the signal ratio). An outline of the steps:
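Antagonist mode: compounds added to beta-lactamase reporter HEK293T ER-beta-UAS cells stimulated with E2 (1nM final), 16 hr at 37C. LiveBLAzer B/G FRET substrate, 2 hours room temperature, fluorescence read-out.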

The nature of test [16]: qHTS assay to identify small molecule agonists of the androgen receptor (AR) signaling pathway in the presence of an antagonist - cell viability counter screen (AID 1259379).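 Further: MDA-kb2 human breast cancer cells carrying an MMTV luciferase reporter; series mostly up to about 92 µM; nearly all actives have a fitted effect of over 25% in size.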 An outline of the steps: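 Nilutamide-containing (3.0uM final) MDA-kb2 cultures, 3,000 cells/well, were treated with compounds across 15 concentrations. After 16 hr at 37C with no CO2, cell viability was determined by CellTiter-Fluor fluorescence in the luciferase assay wells.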

Test [17] is described as follows: qHTS assay to identify small molecule agonists of the estrogen receptor beta (ER-beta) signaling pathway - cell viability counter screen (AID 1259380). Further: nearly all actives have a fitted effect of over 30% in size. Further: potency means the concentration at half of the fitted maximal effect. An outline of the steps: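 Steps: plate ER-beta-UAS-bla HEK293T cells, rest 6 hr; add compounds in DMSO; incubate 16 hr at 37C, 5% CO2; add FRET substrate 2 hr; add CellTiter-Glo, wait 30 min at room temperature; read luminescence.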

The nature of test [18]: qHTS assay to identify small molecule phospholipidosis (PLD) inducers (AID 1259344; active means well fitted curve in the direction sought with a large enough effect; an effect the other way counts as inactive or inconclusive). Put shortly: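 Accumulated phospholipid, stained red by LipidTOX during 24 h compound treatment of HepG2 cells at 37 C, is quantified from images as pit number and intensity, normalised per cell using Hoechst-stained nuclei.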
Test [19] deals with Androgen receptor (Homo sapiens) (UniProt P10275). Put plainly: qHTS assay to identify small molecule antagonists of the androgen receptor (AR) signaling pathway using the MDA cell line in the presence of 0.5 nM R1881 (AID 1259243). Further: nearly all actives have a fitted effect of over 50% in size. An outline of the steps: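 Antagonist mode quantitative HTS in MDA-kb2 MMTV-luciferase cells, agonist R1881 at 0.5 nM final, 16 hr exposure at 37C and 0% CO2, luminescent detection.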
Chain of Androgen receptor (Homo sapiens) (P10275 whole entry, looked up): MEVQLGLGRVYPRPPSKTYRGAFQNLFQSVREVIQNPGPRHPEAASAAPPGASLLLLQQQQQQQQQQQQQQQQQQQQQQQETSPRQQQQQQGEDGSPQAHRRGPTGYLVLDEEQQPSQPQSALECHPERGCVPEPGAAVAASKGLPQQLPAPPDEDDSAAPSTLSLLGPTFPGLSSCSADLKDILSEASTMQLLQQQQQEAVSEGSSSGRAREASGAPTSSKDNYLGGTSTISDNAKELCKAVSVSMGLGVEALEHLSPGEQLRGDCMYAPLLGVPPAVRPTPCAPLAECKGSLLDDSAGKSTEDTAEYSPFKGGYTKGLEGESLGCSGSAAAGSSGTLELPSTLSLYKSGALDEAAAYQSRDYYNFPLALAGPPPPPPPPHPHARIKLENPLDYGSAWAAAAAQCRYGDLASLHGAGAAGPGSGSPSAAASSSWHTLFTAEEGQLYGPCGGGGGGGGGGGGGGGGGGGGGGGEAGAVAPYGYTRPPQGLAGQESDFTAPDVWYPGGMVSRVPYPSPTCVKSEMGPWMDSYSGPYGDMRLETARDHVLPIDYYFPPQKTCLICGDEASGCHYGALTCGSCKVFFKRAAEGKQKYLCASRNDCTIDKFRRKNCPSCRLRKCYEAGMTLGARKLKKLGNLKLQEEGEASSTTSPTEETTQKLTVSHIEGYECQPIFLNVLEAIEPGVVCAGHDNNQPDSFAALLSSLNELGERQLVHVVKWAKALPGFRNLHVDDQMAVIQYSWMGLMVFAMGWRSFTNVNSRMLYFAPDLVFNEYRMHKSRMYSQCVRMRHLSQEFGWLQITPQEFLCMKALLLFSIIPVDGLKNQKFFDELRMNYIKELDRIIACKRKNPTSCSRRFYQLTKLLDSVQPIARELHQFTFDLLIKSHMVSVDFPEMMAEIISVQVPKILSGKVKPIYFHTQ

Test [20] has the same target. Put plainly: qHTS assay to identify small molecule agonists of the androgen receptor (AR) signaling pathway in the presence of an antagonist (AID 1259381; calls by dose curve; further: nearly all actives have a fitted effect of over 15% in size). Put shortly: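 Reporter-gene luminescence from MDA-kb2 cells exposed 16hr at 37C (0% CO2) to 15-point compound titrations with 3.0uM final nilutamide as AR antagonist.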

Values without a mark were called inactive. Records with an inconclusive call do not appear. Activity calls are given as the source filed them. Unless noted, the call rests on the fitted dose curve; in most records, active means well fitted curve in the direction sought with a large enough effect in the repeat runs; inconclusive means weak or mixed curves; inactive means no such curve, though single readings can be large; an effect the other way counts as inactive or inconclusive.

Chain of Estrogen receptor beta (Homo sapiens) (Q92731 whole entry, looked up): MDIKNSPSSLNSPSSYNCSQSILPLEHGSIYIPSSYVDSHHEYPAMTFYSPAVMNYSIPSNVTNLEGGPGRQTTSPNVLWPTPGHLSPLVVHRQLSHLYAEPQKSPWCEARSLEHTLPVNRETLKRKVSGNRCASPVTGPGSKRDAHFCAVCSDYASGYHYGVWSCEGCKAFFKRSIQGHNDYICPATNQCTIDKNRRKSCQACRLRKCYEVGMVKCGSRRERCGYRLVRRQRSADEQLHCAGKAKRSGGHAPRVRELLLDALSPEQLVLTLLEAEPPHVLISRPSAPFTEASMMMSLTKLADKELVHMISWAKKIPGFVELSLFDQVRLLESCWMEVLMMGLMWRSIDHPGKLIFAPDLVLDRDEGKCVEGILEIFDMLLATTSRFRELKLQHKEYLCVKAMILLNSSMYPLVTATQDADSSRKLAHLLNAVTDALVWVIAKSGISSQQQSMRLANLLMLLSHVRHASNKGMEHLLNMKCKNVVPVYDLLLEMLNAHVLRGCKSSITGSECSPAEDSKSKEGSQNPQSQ

Turning to `Cc1ccc(C=O)cc1`, the Potency result in [1], in [2], in [3], in test [4], in test [5] and in [6] was “inactive” in each case. In addition, the Potency result in test [7], in [8], in test [9], in test [10], in [11] and in test [12] was “inactive” throughout. Moreover, the Potency result in [13], in [15], in test [16] and in [17] was “inactive” each time. The compound was called inactive in [14].
For `[Cl][Eu]([Cl])[Cl]`, the Potency result in test [1], in test [2], in test [3], in test [4], in test [5] and in test [6] was “inactive” each time. Besides, the Potency result in test [8], in test [9], in test [12], in test [16] and in test [17] was “inactive” each time. For the same compound, the Potency in test [13] is 7.7 µM (active).
As for `O=C(CCN1CCC(c2ccccc2)C1)c1ccc2c(c1)OCCO2` (configuration not stated), the Potency entry in test [1], in [2], in test [3], in test [4], in test [5] and in test [7] was “inactive” in each case. Further, the Potency result in [18], in test [8], in test [9], in test [12], in test [15] and in test [17] was “inactive” each time. The Potency in test [10] was 33.5 µM (active); in test [13], 18.8 µM (active). Moreover, in test [14], the compound was classed as inactive.
Regarding `Cc1ccc(Cl)c(N)c1Cl`, the Potency result in [1], in [2], in test [3], in test [4], in test [5] and in test [6] was “inactive” each time. Besides, the Potency result in test [8], in test [9], in test [12], in test [15], in test [16] and in test [17] was “inactive” throughout. Besides, the Potency was 61.1 µM (active) in test [11] and 21.7 µM (active) in [13]. For the same compound, in test [14], the result was inactive.
Consider `S=C1NC=NC2N=CNC12` (configuration not stated), for which the Potency entry in test [1], in test [2], in test [3], in test [4], in test [5] and in [6] was “inactive” each time. For the same compound, the Potency entry in test [8], in test [9], in test [10], in test [11], in test [12] and in test [13] was “inactive” each time. In addition, the Potency result in test [16] is “inactive”. Besides, the Potency in test [17] is 3.44 µM (active).
Turning to `CC1=C(/C=C/C(C)=C/C=C/C(C)=C\C(=O)O)C(C)(C)CCC1`, the Potency entry in test [1], in [2], in [3], in test [4], in test [5] and in test [6] was “inactive” throughout. Moreover, the Potency entry in test [8], in [9], in test [10] and in [11] was “inactive” throughout. The Potency in test [17] was 9.72 µM (active).
In the case of `Clc1ccc2c(Cl)ccnc2c1`, the Potency result in [1], in test [2], in [3], in test [4], in [6] and in test [19] was “inactive” each time. The Potency entry in test [7], in test [8], in [9], in [10], in test [11] and in test [12] was “inactive” each time. Also, the Potency entry in [13], in [15], in [16], in test [17] and in test [20] was “inactive” in each case. For the same compound, in test [14], the result was inactive.
